The full list was thinned out, with hits kept by preference.
miR-122 inh: activators of miR-122 sensor in Huh7 cells | Huh7 psiCHECK-miR122 Renilla luciferase sensor, 48 h | activation, % at 12.5 µM | 340,000 tested, 0.14% active | AID 623901;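 active = mean activation of 30% or more, with every replicate also reaching 30%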;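 note: higher luciferase signal means stronger suppression of miR-122 activity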
A number is an active result; . = inactive.

SMILES | miR-122 inh
COC(=O)C1=C(C)N=C2SC(C#N)=C(N)N2C1c1cc(OC)c(OC)c(OC)c1 (stereo not drawn) | 37.6
CN1C(=O)c2cc(NC(=O)Cc3ccccc3)ccc2OC[C@@H]2O[C@H](CC(=O)NC3CCC3)CC[C@@H]21 | .
C[C@H](CO)N1C[C@H](C)[C@H](CN(C)C(=O)c2cccnc2)Oc2cc(/C=C/c3ccccc3)ccc2S1(=O)=O | .
Cc1ccc(-c2cnc3c(c2)C(=O)N([C@@H](C)CO)C[C@@H](C)[C@@H](CN(C)C(=O)c2ccncc2)O3)cc1 | .
C[C@H](CO)N1C[C@H](C)[C@@H](CN(C)Cc2cncnc2)Oc2cc(C#CC3CCCC3)ccc2S1(=O)=O | .
C[C@@H]1CN([C@H](C)CO)S(=O)(=O)c2ccc(-c3ccccc3)cc2O[C@H]1CN(C)C(=O)CC1CC1 | .
COc1ccc(C(=O)C2CCCN(Cc3cccn3-c3ccccn3)C2)c(OC)c1 (stereo not drawn) | 59.6
COCC(=O)N(C)C[C@H]1Oc2ncc(C#Cc3ccccc3OC)cc2C(=O)N([C@H](C)CO)C[C@H]1C | .
C[C@@H]1CN([C@H](C)CO)C(=O)c2cc(/C=C/c3ccccc3)cnc2O[C@@H]1CN(C)Cc1ccccc1F | .
Cc1ccc(-c2cnc3c(c2)C(=O)N([C@@H](C)CO)C[C@@H](C)[C@@H](CN(C)Cc2ccccc2F)O3)cc1 | .
C[C@H]1CN([C@@H](C)CO)S(=O)(=O)c2ccc(-c3cncnc3)cc2O[C@@H]1CN(C)Cc1ccccc1 | .
COc1ccc(S(=O)(=O)N(C)C[C@@H]2Oc3cc(-c4ccccc4OC)ccc3S(=O)(=O)N([C@@H](C)CO)C[C@@H]2C)cc1 | .
CCCNC(=O)N(C)C[C@H]1Oc2ncc(/C=C/c3ccccc3)cc2C(=O)N([C@@H](C)CO)C[C@@H]1C | .
COc1ccccc1S(=O)(=O)N(C)C[C@@H]1Oc2cc(/C=C/c3ccccc3)ccc2S(=O)(=O)N([C@H](C)CO)C[C@@H]1C | .
O=C(Nc1ccc(S(=O)(=O)NCCc2ccccc2)cc1)c1ccco1 | .
CCOC(=O)C1CCN(C(c2cccnc2)c2c(NC(=O)c3ccco3)sc(C)c2C)CC1 (stereo not drawn) | 39
COc1ccccc1-c1ccc2c(c1)O[C@H](CN(C)S(=O)(=O)c1ccccc1)[C@@H](C)CN([C@@H](C)CO)S2(=O)=O | .
CCC(=O)Nc1ccc(S(=O)(=O)NCCc2ccccc2)cc1 | .
C[C@H]1CN([C@@H](C)CO)C(=O)c2cc(-c3cccc(F)c3)cnc2O[C@H]1CN(C)C(=O)c1cccc(F)c1 | .
COCC#Cc1cnc2c(c1)C(=O)N([C@H](C)CO)C[C@@H](C)[C@@H](CN(C)Cc1ccccc1)O2 | .
CNC[C@H]1Oc2cc(C#CC(C)C)ccc2S(=O)(=O)N([C@@H](C)CO)C[C@@H]1C | .
Cc1onc(C(=O)N2CCN(C(c3ccccc3)c3ccccc3)CC2)c1[N+](=O)[O-] | 30.5
C[C@@H]1CN([C@H](C)CO)C(=O)c2cccc(NC(=O)NC3CCCCC3)c2O[C@H]1CN(C)Cc1ccc(Cl)c(Cl)c1 | .
C[C@H]1CN([C@@H](C)CO)C(=O)c2cc(/C=C/c3ccccc3)cnc2O[C@@H]1CN(C)C(=O)Cc1ccccn1 | .
C[C@H]1CN([C@@H](C)CO)C(=O)c2cc(C#Cc3ccccc3F)cnc2O[C@@H]1CN(C)S(=O)(=O)c1ccccc1 | .
SMILES | miR-122 inh
Cc1noc(C)c1NC(=O)N(C)C[C@@H]1Oc2ncc(C#Cc3cccc(F)c3)cc2C(=O)N([C@H](C)CO)C[C@@H]1C | .
c1ccc(-c2nnc3n2CCCC3)cc1 | 32.9
CCN(CC)c1ccc(/C=N/NC(=O)c2ccoc2C)c(O)c1 | 50
COCC(=O)N(C)C[C@@H]1Oc2cc(-c3cccc(F)c3)ccc2S(=O)(=O)N([C@H](C)CO)C[C@@H]1C | .
CCCCN(CCCC)C(=O)CN(C)S(=O)(=O)c1ccc2c(c1)n(C)c(=O)c(=O)n2C | 50
C[C@H]1CN([C@@H](C)CO)C(=O)c2cc(-c3ccccc3)cnc2O[C@@H]1CN(C)C(=O)Nc1ccccc1 | .
CO[C@@H]1CN(C)C(=O)c2cc(NC(C)=O)ccc2OC[C@H](C)N(C(=O)c2ccccc2)C[C@@H]1C | .
CNC[C@@H]1Oc2cc(C#C[C@H](C)O)ccc2S(=O)(=O)N([C@@H](C)CO)C[C@@H]1C | .
C[C@H](CO)N1C[C@H](C)[C@H](CN(C)C(=O)c2ccccc2F)Oc2ncc(-c3ccncc3)cc2C1=O | .
C[C@H](CO)N1C[C@H](C)[C@H](CN(C)Cc2ccncc2)Oc2ncc(C#Cc3ccc(F)cc3)cc2C1=O | .
C/C=C/c1ccc2c(c1)O[C@@H](CN(C)C(=O)c1ccc3c(c1)OCO3)[C@@H](C)CN([C@@H](C)CO)S2(=O)=O | .
C[C@H]1CN([C@@H](C)CO)S(=O)(=O)c2ccc(/C=C/c3ccccc3)cc2O[C@H]1CN(C)C(=O)Nc1cccc(F)c1 | .
C[C@@H]1CN([C@H](C)CO)C(=O)c2cc(C3=CCCCC3)cnc2O[C@H]1CN(C)Cc1ccccc1C(=O)O | .
COCC#Cc1cnc2c(c1)C(=O)N([C@H](C)CO)C[C@H](C)[C@H](CN(C)C(=O)Nc1c(C)noc1C)O2 | .
COc1ccc(C#Cc2ccc3c(c2)O[C@@H](CN(C)C(=O)NC2CCCCC2)[C@H](C)CN([C@@H](C)CO)S3(=O)=O)cc1 | .
C[C@@H]1CN([C@H](C)CO)S(=O)(=O)c2ccc(Br)cc2O[C@@H]1CN(C)Cc1ccccn1 | .
NCC12CC3CC(C1)CC(c1ccc(Br)cc1)(C3)C2 | 34
C[C@@H]1CN([C@H](C)CO)S(=O)(=O)c2ccc(-c3ccccc3)cc2O[C@H]1CN(C)S(=O)(=O)c1ccccc1F | .
CCCN(C)C[C@H]1Oc2cc(C#CC3CC3)ccc2S(=O)(=O)N([C@H](C)CO)C[C@H]1C | .
COc1cccc(N2CCN(C(=S)Nc3cccc(C)c3)CC2)c1 | .
Cc1nn(C)cc1NC(=O)C[C@H]1CC[C@@H]2[C@H](COc3ccc(NC(=O)Nc4cccc(Cl)c4)cc3C(=O)N2C)O1 | 68.9
C[C@H](CO)N1C[C@H](C)[C@@H](CN(C)Cc2ccccn2)Oc2ncc(-c3ccc(F)cc3)cc2C1=O | .
C[C@H](CO)N1C[C@H](C)[C@H](CN(C)S(C)(=O)=O)Oc2cc(C#Cc3ccc(F)cc3)ccc2S1(=O)=O | .
C[C@H](O)C#Cc1cnc2c(c1)C(=O)N([C@H](C)CO)C[C@@H](C)[C@H](CN(C)Cc1cncnc1)O2 | .
O=[N+]([O-])c1ccc(N/N=C/c2ccc[nH]2)cc1 | 45
SMILES | miR-122 inh
C[C@H](CO)N1C[C@H](C)[C@H](CN(C)Cc2ccc(C(=O)O)cc2)Oc2ncc(-c3ccc(F)cc3)cc2C1=O | .
COCC#Cc1ccc2c(c1)O[C@H](CN(C)C(=O)C1CCCCC1)[C@@H](C)CN([C@@H](C)CO)S2(=O)=O | .
C[C@H]1CN([C@@H](C)CO)C(=O)c2cc(C#Cc3ccccn3)cnc2O[C@H]1CN(C)C(=O)c1cnccn1 | .
Cc1cc(C(=O)N/N=C/c2cc(Br)ccc2OC(=O)c2ccccc2)n[nH]1 | 32.5
C=CCc1ccccc1OCC(O)CN1CCN(CCN2C(=O)c3cccc4cccc(c34)C2=O)CC1 (stereo not drawn) | 46.5
CC(C)C#Cc1ccc2c(c1)O[C@@H](CN(C)C(=O)NC(C)C)[C@@H](C)CN([C@H](C)CO)S2(=O)=O | .
CC(C)C#Cc1ccc2c(c1)O[C@H](CN(C)Cc1ccncc1)[C@H](C)CN([C@H](C)CO)S2(=O)=O | .
O=C(C1CCCCC1)N1C[C@H]2[C@@H](c3ccccc31)[C@@H](CO)N2C(=O)c1ccccc1 | .
